Assay results taken from PubChem BioAssay (NCATS).
Records with an inconclusive call do not appear. Values without a mark were called inactive. Calls of active or inactive are those of the source. Unless noted, calls follow the shape of the full dose curve.

Target: 3',5'-cyclic-AMP phosphodiesterase 4B (Homo sapiens) (UniProt Q07343)
Assay: qHTS Assay for Inhibitors of PDE-IV (AID 607; active = well fitted activation curve with a large enough effect in the main read-out, with a control signal flat, not every such curve was filed as active; also: % of control where 0% means no effect)
Details: HEK293 ACTOne CNG channel cells, membrane potential fluorescence; series mostly up to 22.9 µM; activation (PDE inhibition): at the top concentration
Summary of the method: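 ACTOne HEK293 cells carry a modified cAMP-gated CNG channel and express endogenous PDE4; plated 1000 cells/well, compounds up to 22.9 uM final. Membrane-potential dye fluorescence (ex 535/em 590) was read; parental cells received 10 uM forskolin + 100 uM RO 20-1724.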

3',5'-cyclic-AMP phosphodiesterase 4B (Homo sapiens), sequence (Q07343 whole entry, looked up): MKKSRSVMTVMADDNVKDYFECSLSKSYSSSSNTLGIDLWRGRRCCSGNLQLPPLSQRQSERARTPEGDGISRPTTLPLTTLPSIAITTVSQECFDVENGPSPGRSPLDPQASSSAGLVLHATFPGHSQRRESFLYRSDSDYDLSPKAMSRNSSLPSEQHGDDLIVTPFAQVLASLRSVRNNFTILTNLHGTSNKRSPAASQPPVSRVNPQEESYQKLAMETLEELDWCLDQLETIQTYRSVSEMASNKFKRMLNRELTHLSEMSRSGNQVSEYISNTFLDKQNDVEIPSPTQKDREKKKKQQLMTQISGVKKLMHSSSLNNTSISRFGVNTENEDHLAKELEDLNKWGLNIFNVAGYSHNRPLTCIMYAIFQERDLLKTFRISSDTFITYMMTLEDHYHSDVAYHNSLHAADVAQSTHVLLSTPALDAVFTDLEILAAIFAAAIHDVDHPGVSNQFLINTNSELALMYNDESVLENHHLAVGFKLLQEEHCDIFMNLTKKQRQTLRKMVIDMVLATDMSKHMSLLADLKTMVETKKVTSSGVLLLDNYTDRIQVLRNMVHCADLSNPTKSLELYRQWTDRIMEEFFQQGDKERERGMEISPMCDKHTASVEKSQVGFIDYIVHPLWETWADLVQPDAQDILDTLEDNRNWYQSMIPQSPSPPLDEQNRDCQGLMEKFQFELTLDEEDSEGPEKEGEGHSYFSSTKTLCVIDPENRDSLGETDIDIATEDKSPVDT

Row | SMILES | activation (PDE inhibition)
1 | COC1=C[C@H]2[C@@H]3Cc4ccc(OC)c(O)c4[C@@]2(CCN3C)CC1=O | 2.63%
2 | O=c1ccc2cc(O[C@@H]3O[C@@H](CO)[C@@H](O)[C@@H](O)[C@H]3O)c(O)cc2o1 | 17.6%
3 | CC(C)(O)[C@H]1[C@H]2OC(=O)[C@@H]1[C@]1(O)C[C@H]3O[C@]34C(=O)O[C@H]2[C@]14C | -0.0373%
4 | C=C(C)[C@H]1[C@H]2OC(=O)[C@@H]1[C@]1(O)C[C@H]3O[C@]34C(=O)O[C@H]2[C@]14C | 12.5%
5 | CC[C@H](CO)NC(=O)[C@H]1C=C2c3cccc4[nH]cc(c34)C[C@H]2N(C)C1 | 2.63%
6 | Oc1cc2c(cc1O)[C@H]1c3ccccc3CN[C@H]1CC2 | -3.82%
7 | COc1cc2c(cc1OC)-c1c(OC)c(OC)c(CO)c3c1[C@H](C2)N(C)CC3 | 23.5%
8 | COC[C@H]1OC(=O)c2coc3c2[C@@]1(C)C1=C(C3=O)[C@H]2CCC(=O)[C@@]2(C)C[C@H]1OC(C)=O | 22.8%
9 | C[C@H]1CC[C@@H]2[C@@H](C)C(=O)O[C@H]3O[C@@]4(C)CC[C@@H]1[C@]32OO4 | -7.73%
10 | COc1cc2c(cc1OC)-c1c(O)c(OC)cc3c1[C@@H](C2)N(C)CC3 | 8.1%
11 | OC[C@H]1CCCN2CCCC[C@@H]12 | -70.4%

Target: Cytochrome P450 2C9 (Homo sapiens) (UniProt P11712)
Assay: qHTS Assay for Inhibitors and Substrates of Cytochrome P450 2C9 (AID 883; active = well fitted inhibition curve with a large enough effect; also: % is scaled to controls: 0 for no effect and ±100 for the full control effect; nearly all actives have a fitted effect of over 60% in size)
Details: recombinant CYP2C9, luciferin-H luminescence, 60 min; series mostly up to 57.1 µM; activity change, negative = inhibition: at the top concentration
Summary of the method: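 Human CYP2C9 (10nM) hydroxylated Luciferin-H (100uM, at its KM) to luciferin in 25mM KPO4. Compound was preincubated 10 min at 37C, then NADPH regeneration started a 60 min reaction at 37C. Luminescence was read after detection reagent, normalized to 57uM sulphaphenazole.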

Cytochrome P450 2C9 (Homo sapiens), sequence (P11712 whole entry, looked up): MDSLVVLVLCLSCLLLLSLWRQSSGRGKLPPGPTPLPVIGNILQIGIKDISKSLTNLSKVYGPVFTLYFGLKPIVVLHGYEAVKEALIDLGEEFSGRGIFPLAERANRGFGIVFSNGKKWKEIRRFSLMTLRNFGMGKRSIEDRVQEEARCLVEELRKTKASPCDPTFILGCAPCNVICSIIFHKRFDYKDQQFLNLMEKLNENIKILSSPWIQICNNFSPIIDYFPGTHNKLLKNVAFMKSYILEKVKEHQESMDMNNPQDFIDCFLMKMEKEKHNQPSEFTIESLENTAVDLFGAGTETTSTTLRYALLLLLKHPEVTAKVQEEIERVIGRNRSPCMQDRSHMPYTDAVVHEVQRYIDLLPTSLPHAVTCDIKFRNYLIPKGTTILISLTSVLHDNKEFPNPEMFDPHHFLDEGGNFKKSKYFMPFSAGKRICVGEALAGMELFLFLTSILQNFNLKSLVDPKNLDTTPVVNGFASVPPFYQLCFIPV

Row | SMILES | activity change, negative = inhibition
12 | COC1=C[C@H]2[C@@H]3Cc4ccc(OC)c(O)c4[C@@]2(CCN3C)CC1=O | -10.8%
13 | CC1=CC(=O)C2=C(C)C[C@H](O)[C@@H]3[C@@H](OC(=O)[C@H]3C)[C@H]12 | 12.7%
14 | COc1cc2c(cc1OC)-c1c(OC)c(OC)c(CO)c3c1[C@H](C2)N(C)CC3 | -7.32%
15 | C[C@@]12CCC[C@](C)(C(=O)O)[C@@H]1CCc1ccc(O)cc12 | -33.1%
16 | COc1cc2c(cc1OC)-c1c(O)c(OC)cc3c1[C@@H](C2)N(C)CC3 | -18.1%
17 | COc1cc2c(cc1O)CCN[C@H]2C | -22.9%
18 | OC[C@H]1CCCN2CCCC[C@@H]12 | 12.5%

Target: Cytochrome P450 2D6 (Homo sapiens) (UniProt P10635)
Assay: qHTS Assay for Inhibitors and Substrates of Cytochrome P450 2D6 (AID 891; active = well fitted inhibition curve with a large enough effect; also: nearly all actives have a fitted effect of over 60% in size; also: potency is read from the fitted curve at half-maximal effect;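 as to activity change, negative = inhibition: luciferin methyl ether substrate demethylated by CYP2D6 with NADPH regeneration; % is scaled to controls: 0 for no effect and ±100 for the full control effect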)
Details: recombinant CYP2D6, luciferin-ME EGE luminescence; series mostly up to 57.1 µM; activity change, negative = inhibition: at the top concentration
Summary of the method: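 Luminescent read-out of luciferin formed by 5 nM human CYP2D6 demethylating 30 uM Luciferin-ME EGE (Km level) over 60 min at room temperature after NADPH regeneration addition. Data normalized to full inhibition by 1.43 uM quinidine.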

Cytochrome P450 2D6 (Homo sapiens), sequence (P10635 whole entry, looked up): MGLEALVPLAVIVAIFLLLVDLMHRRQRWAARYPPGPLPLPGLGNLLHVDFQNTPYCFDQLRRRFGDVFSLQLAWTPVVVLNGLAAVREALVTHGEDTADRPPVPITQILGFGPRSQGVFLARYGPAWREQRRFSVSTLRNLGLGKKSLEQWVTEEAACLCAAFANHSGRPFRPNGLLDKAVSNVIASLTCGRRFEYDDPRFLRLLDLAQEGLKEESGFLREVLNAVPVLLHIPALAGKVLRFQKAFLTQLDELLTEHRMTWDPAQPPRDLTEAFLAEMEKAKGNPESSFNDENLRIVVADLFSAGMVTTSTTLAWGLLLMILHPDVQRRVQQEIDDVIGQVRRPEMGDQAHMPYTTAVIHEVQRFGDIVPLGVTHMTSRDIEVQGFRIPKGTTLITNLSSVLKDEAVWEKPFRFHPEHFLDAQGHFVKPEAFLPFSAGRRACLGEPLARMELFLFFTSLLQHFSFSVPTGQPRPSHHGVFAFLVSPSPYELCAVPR

Row | SMILES | activity change, negative = inhibition | Potency
19 | CC1=CC(=O)C2=C(C)C[C@H](O)[C@@H]3[C@@H](OC(=O)[C@H]3C)[C@H]12 | 0.08% | 
20 | COc1cc2c(cc1OC)-c1c(OC)c(OC)c(CO)c3c1[C@H](C2)N(C)CC3 | -3.46% | 
21 | C[C@@]12CCC[C@](C)(C(=O)O)[C@@H]1CCc1ccc(O)cc12 | 5.07% | 
22 | COc1cc2c(cc1OC)-c1c(O)c(OC)cc3c1[C@@H](C2)N(C)CC3 |  | 15.8 µM (active)
23 | OC[C@H]1CCCN2CCCC[C@@H]12 | -5.54% | 

Target: Cytochrome P450 2C19 (Homo sapiens) (UniProt P33261)
Assay: qHTS Assay for Inhibitors and Substrates of Cytochrome P450 2C19 (AID 899; active = well fitted inhibition curve with a large enough effect; also: % is scaled to controls: 0 for no effect and ±100 for the full control effect; nearly all actives have a fitted effect of over 60% in size)
Details: recombinant CYP2C19, luciferin-H EGE luminescence; series mostly up to 57.1 µM; activity, negative = inhibition: at the top concentration
Summary of the method: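 Human CYP2C19 (5nM) with Luciferin-H EGE at 10uM (its KM) in 50mM KPO4 was preincubated with compound for 10 min at 37C. NADPH regeneration started a 60 min 37C reaction. Luciferin was read by luminescence, normalized to 57uM ketoconazole.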

Cytochrome P450 2C19 (Homo sapiens), sequence (P33261 whole entry, looked up): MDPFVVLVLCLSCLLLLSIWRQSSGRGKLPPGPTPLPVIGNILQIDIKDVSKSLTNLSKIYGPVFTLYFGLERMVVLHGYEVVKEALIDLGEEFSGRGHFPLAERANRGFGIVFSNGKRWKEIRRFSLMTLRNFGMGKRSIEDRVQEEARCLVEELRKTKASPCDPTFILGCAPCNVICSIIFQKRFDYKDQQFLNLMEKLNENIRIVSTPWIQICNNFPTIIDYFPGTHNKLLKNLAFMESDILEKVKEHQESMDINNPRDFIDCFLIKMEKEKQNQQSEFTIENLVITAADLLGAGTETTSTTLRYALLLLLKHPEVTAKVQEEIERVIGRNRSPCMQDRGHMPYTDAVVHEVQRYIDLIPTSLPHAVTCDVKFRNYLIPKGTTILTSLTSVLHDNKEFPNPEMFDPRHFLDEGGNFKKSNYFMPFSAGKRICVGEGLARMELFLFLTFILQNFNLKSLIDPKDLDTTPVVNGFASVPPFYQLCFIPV

Row | SMILES | activity, negative = inhibition
24 | COC1=C[C@H]2[C@@H]3Cc4ccc(OC)c(O)c4[C@@]2(CCN3C)CC1=O | 17.2%
25 | CC1=CC(=O)C2=C(C)C[C@H](O)[C@@H]3[C@@H](OC(=O)[C@H]3C)[C@H]12 | -18.9%
26 | COc1cc2c(cc1OC)-c1c(OC)c(OC)c(CO)c3c1[C@H](C2)N(C)CC3 | -34.9%
27 | C[C@@]12CCC[C@](C)(C(=O)O)[C@@H]1CCc1ccc(O)cc12 | -37.9%
28 | COc1cc2c(cc1O)CCN[C@H]2C | -13.8%
29 | OC[C@H]1CCCN2CCCC[C@@H]12 | 5.95%

Tested on: not listed separately
Assay: Validation screen for inhibitors of Lassa infection (AID 463096); also: % is scaled to controls: 0 for no effect and ±100 for the full control effect
Details: Lassa virus infection, cell-based; series mostly up to 46.1 µM; activity change, negative = inhibition: at the top concentration

Row | SMILES | activity change, negative = inhibition
30 | Nc1nc2c(nc(Br)n2C2O[C@H]3COP(=O)(O)O[C@@H]3C2O)c(=O)[nH]1 (some centres undefined) | 8.1%
31 | Nc1nc(Cl)nc2c1ncn2[C@@H]1O[C@H](COP(=O)(O)OP(=O)(O)OP(=O)(O)O)[C@H](O)[C@H]1O | -15.6%
32 | NC(=S)NCCCC(N)C(=O)O (centres undefined) | 3.27%
33 | Nc1ncnc2c1ncn2[C@@H]1O[C@H](CO)[C@H](O)[C@H]1O | -19.7%
34 | CC(C)C1NC(=O)[C@H](CCCCN)NC(=O)[C@@H](Cc2c[nH]c3ccccc23)NC(=O)[C@H](Cc2ccc(O)cc2)NC(=O)[C@H](C)N(C)C(=O)[C@H](Cc2ccccc2)NC1=O (some centres undefined) | 44.8%
35 | CC(C)(C)NCC(O)COc1nsnc1N1CCOCC1 (centres undefined) | 18.2%
36 | COc1ccc(CCNC[C@@H](O)c2ccc(O)cc2)cc1OC | -10.8%
37 | C[C@H]1c2cccc(O)c2C(O)=C2C(=O)[C@]3(O)C(O)=C(C(N)=O)C(=O)C(N(C)C)[C@@H]3[C@@H](O)C21 (some centres undefined) | -4.39%
38 | C#C[C@]1(O)CC[C@H]2C3CCC4=Cc5oncc5CC4(C)C3CCC21C (some centres undefined) | -18%
39 | CC(=O)O[C@]1(C(C)=O)CC[C@H]2C3C=C(Cl)C4=CC(=O)[C@@H]5C[C@H]5[C@]4(C)C3CC[C@@]21C (some centres undefined) | -27%
40 | CCCC1O[C@@H]2C[C@H]3[C@@H]4CCC5=CC(=O)C=C[C@]5(C)C4[C@@H](O)C[C@]3(C)[C@]2(C(=O)CO)O1 (some centres undefined) | -9.32%
41 | CN(C)C1C(=O)C(C(N)=O)=C(O)[C@@]2(O)C(=O)C3=C(O)c4c(O)ccc(Cl)c4[C@@H](O)C3C[C@@H]12 (some centres undefined) | -8.59%
42 | O=[N+]([O-])c1ccc(CSc2ncnc3c2ncn3[C@@H]2O[C@H](CO)[C@H](O)[C@H]2O)cc1 | 6.67%
43 | CSc1nc(N)c2ncn([C@@H]3O[C@H](COP(=O)(O)OP(=O)(O)O)[C@H](O)[C@H]3O)c2n1 | -5.7%
44 | CNC(=O)[C@H]1O[C@@H](n2cnc3c(NCc4ccc(N)cc4)ncnc32)[C@H](O)[C@H]1O | -16.8%
45 | CN1CCc2cc(Cl)c(O)cc2C(c2ccccc2)C1 (centres undefined) | -1.42%
46 | O=C(NCCNCC(O)COc1ccc(O)cc1)N1CCOCC1 (centres undefined) | -0.91%
47 | Cc1ccccc1N1CCN(S(=O)(=O)C[C@]23CCC(CC2NC(=O)[C@@H](N)CCS(C)(=O)=O)C3(C)C)CC1 (some centres undefined) | 15.3%
48 | C[C@]12C[C@H](O)C3[C@@H](CCC4=CC(=O)CC[C@@]43C)[C@@H]1CC[C@@H]2C(=O)CO (some centres undefined) | -17.1%
49 | Nc1ncnc2c1ncn2[C@@H]1O[C@H](C(=O)NC2CC2)[C@H](O)[C@H]1O | -0.306%
50 | Cc1ccc(OCC(O)C(C)NC(C)C)c2c1CCC2 (centres undefined) | -36.8%
51 | CCCCC#Cc1nc(N)c2ncn([C@@H]3O[C@H](C(=O)NCC)[C@@H](O)[C@H]3O)c2n1 | 6.24%
52 | C[C@H]1CC2[C@@H]3CCC4=CC(=O)C=C[C@]4(C)[C@@]3(Cl)[C@@H](O)C[C@]2(C)[C@@]1(O)C(=O)CO (some centres undefined) | 12.8%
53 | CC[C@H](C)C(=O)O[C@H]1CCC=C2C=C[C@H](C)[C@H](CC[C@@H]3C[C@H](O)CC(=O)O3)C21 (some centres undefined) | 7.17%
54 | CN(C)CCCO[C@H]1C([C@H](O)CO)O[C@@H]2OC(C)(C)O[C@@H]21 (some centres undefined) | 47.5%
